HT1080 IDH1KD tx – HT-1080 IDH1 knockdown cell toxicity (counter line); HT-1080 IDH1 knockdown viability, ATP luminescence, 48 h; Potency, µM (series often up to 46.1 µM), actives largely listed as cytotoxic; actives 2% (n = 360,000); AID 686971
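Viability of IDH1-knockdown HT-1080 fibrosarcoma cells was assessed by CellTiter-Glo after 48 h at 37 °C with titrated compound; concentration-effect curves were classified by fit quality and response size.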
HepG2 tox – HepG2 cytotoxicity, counter-screen for TGF-b inhibitors; actives 0.76% (n = 410,000); HepG2 CAGA-GFP viability, ATP luminescence, 18 h; Potency, µM (highest dose often 46.1 µM), actives largely listed as cytotoxic; AID 588856
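CellTiter-Glo luminescence gave cytotoxicity after 18 hours at 37 degrees C. The cells were HepG2 CAGA-GFP in 1% FBS DMEM, stimulated with 500 pg/mL TGF-beta after compound addition. %Activity was normalised to no-cell wells (complete cell-killing) and DMSO (no toxicity), and curves were fitted and classified.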
KB-V1 cytotox – kills drug-selected multidrug resistant KB-V1 cells | KB-V1 MDR cells viability, CellTiter-Glo, 72 h | Potency, µM (highest dose often 46.1 µM), most hits filed as cytotoxic | actives 3.4% (n = 400,000) | AID 1347076; also: nearly all actives have a fitted effect of over 60% in size
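Cytotoxicity toward P-gp-expressing KB-V1 cells was determined as loss of CellTiter-Glo luminescence after 72 h at 37 degrees C. Compounds were tested in quantitative HTS format across a concentration range, with curves fitted to normalized data.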
HT1080-NT tox – kills 2HG-producing HT-1080-NT fibrosarcoma cells; HT-1080-NT fibrosarcoma viability, CellTiter-Glo ATP luminescence, 48 h; Potency, µM (series often up to 46.1 µM), most hits filed as cytotoxic; actives 1.6% (n = 360,000); AID 686970;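 also: NT is the 2HG producing partner of a matched IDH1 knockdown line; nearly all actives have a fitted effect of over 55% in size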
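750 cells/well, RPMI + 5% FBS; 2 h settle, compound pin-transfer, 48 h at 37 degrees C. CellTiter-Glo 10 min RT, luminescence. Normalized to DMSO and media-only wells.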
KB-3-1 cytotox – KB-3-1 parental cell cytotoxicity; actives 1.4% (n = 400,000); Potency, µM (titrated, usually from 46.1 µM), hits mostly cytotoxic; KB-3-1 viability, CellTiter-Glo ATP luminescence, 72 h; also: nearly all actives have a fitted effect of over 60% in size
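Cytotoxicity measured as CellTiter-Glo luminescence after 72 h at 37 C. Compound titrations were pinned onto drug-naive KB-3-1 parental adenocarcinoma cells grown in DMEM with 10% FBS, and normalized data fitted to concentration-response curves.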
TGFb SMAD3 inh – blocks TGF-b signaling; HepG2 CAGA-GFP TGF-b/SMAD3 reporter, GFP fluorescence, 18 h; TGF-beta stimulated, 500 pg/mL final; Potency, µM (highest dose often 46.1 µM), hits mostly inhibitors; actives 1.2% (n = 410,000); also: nearly all actives have a fitted effect of over 65% in size
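First, reporter cells (HEPG2 CAGA-GFP) rested 2 h at 37 degrees C. Next, compounds were pinned in and TGF-beta added to 500 pg/mL final. After 18 h, GFP was imaged per cell and summed per well.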
Numbers stand for hits; n = inactive; u = inconclusive; x = no result shown; ! = not confirmed by another sample; [ ] = remark or other dose. Most compounds without a hit are left out; they make up all but 6.6% or so of the library. Calls follow the shape of the dose curve; as a rule, active = well fitted curve in the direction sought with a large enough effect; inconclusive = small, poorly fitted or top-dose-only effect, or another doubt; inactive = no such curve, though single readings can be large; an effect the other way counts as inactive or inconclusive.

SMILES | HT1080 IDH1KD tx | HepG2 tox | KB-V1 cytotox | HT1080-NT tox | KB-3-1 cytotox | TGFb SMAD3 inh
O=C(Nc1cc(S(=O)(=O)Nc2ccc(Cl)cc2)ccc1N1CCCCC1)c1ccc(F)cc1Cl | u | n | u | u | 16µM | u
Cc1ccc(-c2cc(C(=O)NCCCn3ccnc3)c3cc(Br)ccc3n2)o1 | n | n | 20.6µM | n | n | n
COc1ccc(-c2nc(SCC(=O)NC3CCCC3)c(-c3ccc(C)cc3)[nH]2)cc1OC | x | n | n | x | n | u
O=c1[nH]c(/C=C/c2ccccc2F)nc2ccccc12 | 5.8µM | n | 2.6µM | u | 4.6µM | n
CN1CCN(c2ccc(Nc3ccnc4cc(Cl)ccc34)cc2)CC1 | 21µM | n | u | u | u | n
Cc1ccc(NC(=O)CCCn2c(=O)c3cccn3c3cccnc32)cc1C | x | n | x | x | x | n
CC(=O)c1nnn(-c2nc(N)nc(N(c3ccccc3)c3ccccc3)n2)c1C | n | n | 10µM | n | n | n
Cc1c(CC(=O)NCc2ccc(F)cc2)c(=O)oc2cc(O)c(Cl)cc12 | x | n | x | x | x | n
COc1ccc(OC)c(Nc2cc(-c3ccccc3)nc(N)n2)c1 | 1.5µM | n | 1.3µM | 1.5µM | 1µM | n
COc1ccc(-c2nc(Cn3c(SCc4cccc(C(F)(F)F)c4)nc4cccnc43)c(C)o2)cc1OC | x | n | x | x | x | u
Cc1cc(S(=O)(=O)NC2CCN(Cc3ccccc3)CC2)c(C)cc1Cl | 21µM | n | n | u | n | u
COc1cc(CNc2ncnc3c2ncn3[C@H]2CN(Cc3cccc4ccccc34)C[C@@H](CO)O2)cc(OC)c1OC | u | n | 21µM | u | u | u
COC1=C(N)C(=O)c2nc(C)ccc2C1=O | n | n | u | n | 4.6µM | n
CCc1ccc(C2=CC(c3cccc(Br)c3)n3nnnc3N2)cc1 (centres undefined) | x | n | n | x | n | n
COc1ccccc1C(=O)Nc1ccc2c(c1)nc(CCNC(=O)c1ccco1)n2C | 4.61µM | n | u | u | 1.64µM | u
NC1=NC2(CCCCC2)N=C(Nc2ccc(Br)cc2)N1 | n | n | n | n | 23µM | n
COc1ccc2ncc(S(=O)(=O)c3ccccc3)c(N3CCN(c4ccccc4)CC3)c2c1 | n | n | n | n | n | n
CC(C)(C)n1nnnc1C(c1cc2cc3c(cc2[nH]c1=O)OCCO3)N1CCSCC1 (centres undefined) | n | n | n | n | n | n
COc1ccccc1CCNC(=O)c1ccc(-c2nc(CSc3ccc(C)cc3)c(C)o2)cc1 | x | n | n | x | n | n
FC(F)(F)c1nnc2sc(-c3ccccn3)nn12 | n | n | n | n | n | n
Cc1ccc2c(C)nc(Nc3nc(CSc4nc5ccccc5s4)cc(=O)[nH]3)nc2c1 | n | n | n | n | n | n
O=C1C2C3C=CC(C4CC34)C2C(=O)N1/N=C/c1ccc(-c2ccc([N+](=O)[O-])cc2)o1 (centres undefined) | n | n | n | n | n | n
COC(=O)c1cc(Cl)c(NC(=O)c2ccc(C(C)(C)C)cc2)cc1OC | 11.2µM | n | n | u | n | n
O=S(=O)(c1ccc(F)cc1)N1CCCC(c2nc(-c3ccc(F)cc3)no2)C1 (centres undefined) | n | n | n | n | n | n
O=C(CSc1nc2ccccc2n1Cc1cccc(Cl)c1)N1CCN(c2ccc(F)cc2)CC1 | x | n | n | x | n | n
SMILES | HT1080 IDH1KD tx | HepG2 tox | KB-V1 cytotox | HT1080-NT tox | KB-3-1 cytotox | TGFb SMAD3 inh
O=C(NCCc1csc2nc(-c3cccc(F)c3)nn12)c1ccc(Br)o1 | x | n | n | x | n | n
CC1=C(C(=O)OCc2ccc3c(c2)OCO3)C(c2ccc(Cl)cc2)NC(=O)N1 (centres undefined) | 2.2µM | n | 12µM | 2.5µM | u | u
CCN1C(=O)C(CC(=O)Nc2ccc(OC)cc2)N(CCCN2CCN(c3ccc(F)cc3)CC2)C1=S (centres undefined) | 18µM | n | u | u | u | n
Cc1ccc(S(=O)(=O)N2CC3(O)CN(C(=O)OC(C)C)N(C(=O)OC(C)C)CC3(OC(=O)Nc3c(C)noc3C)C2)cc1 (centres undefined) | n | n | n | n | n | n
O=C(N/N=C/c1ccc(Cl)cc1)c1cc2c(s1)-c1ccccc1CC2 | u | n | u | u | 20.6µM | n
CCOc1ccc(NC(=O)CN(C)C(=O)c2sccc2-c2ccccc2)cc1OCC | n | n | u | n | n | n
COc1cc(C#CC#CCN2CCCCC2)ccc1O | n | n | 10µM | n | n | n
Cc1ccc2sc(N(CCCN(C)C)C(=O)c3ccc(S(=O)(=O)N(C)C4CCCCC4)cc3)nc2c1C | u | n | 18µM | n | 23µM | u
COc1ccc(-c2nnn(CC(=O)N(Cc3ccc(F)cc3)C(C(=O)NC3CCCC3)c3ccc(F)cc3)n2)cc1 (centres undefined) | n | n | u | u | n | n
Cc1ccccc1Cn1c(SCc2ccc(C(=O)N3CCCCC3)cc2)nc2ccncc21 | x | n | n | x | n | 13µM
Cc1cc(C)c(NC(=O)CSc2nc(=O)n(Cc3ccncc3)c3c2CCC3)c(C)c1 | x | n | n | x | n | n
CCOC(=O)N1CCN(C(=O)CSc2nc3ccccc3c(=O)n2-c2ccccc2)CC1 | n | n | u | n | n | 3.16µM
O=c1[nH][nH]c2c1[C@H](CCc1cccc(Cl)c1)O[C@H](C1CCCC1)C2 | 7.3µM | x | n | u | n | x
c1cc2c(cc1C1CCCCC1)c1c3n2CCN=C3CCC1 | u | n | u | 21µM | u | u
CC(=O)Nc1ccc(NC(=O)COC(=O)c2c3c(nc4ccccc24)CCN(Cc2ccccc2)C3)cc1 | n | n | n | n | n | n
CC(C)CN1CCc2nc(N3CCN(C)CC3)ncc2C1 | x | n | n | x | n | n
COc1ccc(C2=CC(=O)N(Nc3ccccc3)C2=O)cc1 | 16µM | n | n | u | n | u
O=C(N/N=C(\c1ccccc1)c1ccccn1)c1ccccc1Cl | u | n | u | n | u | u
Cc1ccc(NC(=O)CN(C)C(=O)Cc2c[nH]c3ccccc23)cc1 | n | n | 18.4µM | n | n | n
COC(=O)c1sc2cccc(F)c2c1S(=O)(=O)NCc1ccc(F)cc1 | x | n | n | x | n | n
COc1ccc(CCN2C(=S)N(C)C(=O)C2CC(=O)Nc2ccc(OC)cc2)cc1 (centres undefined) | u | n | n | n | n | n
CN(C(=O)CSc1nc2ccc(NC(=O)COc3ccc(Cl)cc3)cc2s1)c1ccccc1 | x | n | 21µM | x | u | n
CCOc1ccc(NC(=O)c2cccc3ccccc23)cc1 | n | n | 5.8µM | n | u | n
